# ± gives the standard deviation.
# System: EfPiwi piRISC loaded with L1MC piRNA (26 nt)
# Experiment: pre-steady-state target cleavage rate (min^-1); auxiliary factor: none (no Gtsf1); guide: L1MC piRNA 5'p-UAACUAAAUACUAUGCAAGCUGUAGG; higher = faster piRNA-guided slicing of the target
# How it was run: (§1)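 The pre-steady-state cleavage rate was calculated from a burst-and-steady-state fit. Data came from Cleave-'n-Seq, in which […] transcribed, DNA-blocked target RNA library was mixed with 1 nM active affinity-purified piRISC carrying one synthetic guide, with or without 500 nM GTSF1 partner protein, in HEPES–potassium acetate buffer at 33 °C for 0–8 or 0–960 min. Uncleaved targets were sequenced and normalised to depth and to weakly complementary targets, three trials were pooled, and k3 was capped at 0.0001 min^-1.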
row,Sequence,pre-steady-state target cleavage rate
1,UCCUGGAUGUCGAAGCAUAGUAUUUACUAA,< 0.0001
2,UCCUGGAUGUCGAACGUAAGAUUUAGUUA,< 0.0001
3,UCCUGGAUGUCCUUGCAUUCAAUUUAGUAA,< 0.0001
4,UCCUGGAUGUCGAACGAUAGUAUUUAGUUU [g2:g14:cont:t1U],< 0.0001
5,UCCUGGAUGUCGAACCUUAGUAUUUAGUUA,< 0.0001
6,UCCUGGAUGUCGAACGUAUCUAUUUAUUUA,< 0.0001
7,UCCUGGAUGUCGAACGUAAGAAUUUAGUAA,< 0.0001
8,UCCUGGAUGUCGAUGCAUAGAAAUUAGUUA,< 0.0001
9,UCCUGGAUGUCGAACCUAUGUAUUUAGUUA,< 0.0001
10,UCCUGGAUGUCGUUGCAUAGAUUUAGUUA,< 0.0001
11,UCCUGGUACAGCUUGCAAUCAUAAAUCAAA [g14:g24:cont:t1A],< 0.0001
12,UCCUGGAUGUCGAAGCUUAGUAUUUAGUAA,< 0.0001
13,UCCUGGAUGUCCUUGCAUACUAUUUAGAUA,< 0.0001
14,UCCUGGAUGUCGAAGGAUAGUAUUUAGUUA,< 0.0001
15,UCCUGGAUGUCGAAGCAUAGUAUUUAGCUA,< 0.0001
16,UCCUGGAUGUCCUUCGUUAGUAUUUAGUUA,< 0.0001
17,UCCUGGAUGUCGAACGUUAGUAUUUAUGUUA,< 0.0001
18,UCCUGGAUGUCGAACCAUUGUAUUUAGUUA,< 0.0001
19,UCCUGGUACAGGAAGCAUAGUAUUUAGAAA,< 0.0001
20,UCCUGGAUGUCGAAGCAUAGUUUUUAGAUA,< 0.0001
21,UCCUGGAUGUCGAACGUAUGUAUUUAGUUU [g2:g11:cont:t1U],< 0.0001
22,UCCUGGAUGUCGAACGUAUCUGAUUUAGUUA,< 0.0001
23,UCCUGGAUGUCGAACGUUAGUUUAUAGUUA,< 0.0001
24,UCCUGGAUGUCGAUGCAUAGAAUUUAGUAA,< 0.0001
25,UCCUCCUACAGCUUGCAUUCUAUUUUCAAA,< 0.0001

# System: EfPiwi piRISC loaded with piRNA #1 (26 nt)
# Experiment: pre-steady-state target cleavage rate (min^-1); auxiliary factor: 500 nM Ephydatia muelleri Gtsf1; guide: piRNA #1 5'p-UGAGGUAGUAGGUUGUAUAGUAUCCA; MIWI and MILI are mouse PIWI proteins and EfPiwi is from a freshwater sponge; tags in brackets are library labels; higher = faster piRNA-guided slicing of the target
# How it was run: as §1
row,Sequence,pre-steady-state target cleavage rate
1,GGAGACCUUACUAUACAACCUUCUACCUGA,0.00341 ± 0.0028
2,GGAGAGGAUAGUAUACAACCUACUUCCUCA,0.00319 ± 0.0018
3,GGAGACGAUACUAUACUACCUACUACCACA,0.00202 ± 0.0018
4,GGAGAGGAUAGUAUACAACCAACUACCUCA,0.00242 ± 0.0023
5,GGAGACGAUAGUAUACAACCUACUACCUCA,0.00758 ± 0.0036
6,GGAGAGGAUACUAUACAACCAACUAGCUCA,0.00313 ± 0.0016
7,GGAGACCUCACUAUACAACCUACUACCUCA,0.0184 ± 0.0086
8,GGAGUCGAAACUAUACAACCUACUACCUCA,0.0604 ± 0.021
9,GGAGACCUAACUAUACAAGCUAGUACCUCA,0.00423 ± 0.0037
10,GGAGACGAUACUAAUACAACCUACUACCUCA,0.0773 ± 0.031
11,GGAGACGAUACUAUACAUCCUACUAGCUCA,0.00336 ± 0.0019
12,GGAGUGGAUACUAUACAACCUUCUAGCUCA,0.00376 ± 0.0018
13,GGAGAGGAUACUAUACAACCUUCUAGCUCA,0.00404 ± 0.0021
14,GGAGAGGAUACUAUACAACCUACCUACCUCA,0.00412 ± 0.0014
15,GGAGACGAAACUAUACAACCUACUACCACA,0.00352 ± 0.0032

# From the supplement of paper PMC10338343
